This note sets out measurements from the supplement of paper PMC10981050.

Counter-ions that a name gives are not always drawn.

For this assay, the system named is MARIMO. As to the kind of experiment: cell viability relative to vehicle control; higher = less cytotoxic. To be noted: 10 µM; SRSF2 genotype: SRSF2 P95H/wt. A digest of the protocol:
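After removal of identity-inconsistent compounds, the Selleck bioactive, kinase and epigenetic probe libraries were screened on CRISPR-edited mutant clones and isogenic wild-type clones of four leukaemia lines. Plates were 384-well, each well holding 2000 cells in 50 µL medium and receiving a single 10 µM acoustically dispensed dose. CellTiter-Glo luminescence was read 48 h later, after the supernatant was taken off. Genedata Screener was used to express viability as percent of the on-plate vehicle control.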
With `NS(=O)(=O)c1cc2c(cc1Cl)N=CNS2(=O)=O` [Chlorothiazide], the cell viability stood at 98%.
Take `CC(C)CCCC(C)C1CCC2C3CCC4CC(O)CCC4(C)C3CCC12C` (configuration not stated) [Dihydrocholesterol]: the cell viability came out at 95.2%.
As for `CC(C)c1c(C(=O)Nc2ccccc2)c(-c2ccccc2)c(-c2ccc(F)cc2)n1CC[C@@H](O)C[C@@H](O)CC(=O)O` [Atorvastatin calcium (Lipitor)], the figure is 52%; as for `O=C1CCC(N2C(=O)c3ccccc3C2=O)C(=O)N1` (configuration not stated) [Thalidomide], 83.2%.
As for `COc1ccc(C2=N[C@@H](c3ccc(Cl)cc3)[C@@H](c3ccc(Cl)cc3)N2C(=O)N2CCNC(=O)C2)c(OC(C)C)c1` [Nutlin-3], the figure is 87.4%.
For `CC1(C)C(O[C@@H]2OC[C@@H](O)[C@H](O)[C@H]2O)CC[C@]23CC24CC[C@]2(C)[C@@H]([C@@]5(C)CC[C@@H](C(C)(C)O)O5)[C@H](O)C[C@@]2(C)C4C[C@@H](O[C@@H]2O[C@H](CO)[C@@H](O)[C@H](O)[C@H]2O)C13` (some centres not stated) [Astragaloside IV], the cell viability came to 112%.
As for `COC(=O)N[C@H](C(=O)N[C@@H](Cc1ccccc1)[C@@H](O)CN(Cc1ccc(-c2ccccn2)cc1)NC(=O)[C@@H](NC(=O)OC)C(C)(C)C)C(C)(C)C` [Atazanavir sulfate], the figure is 93.5%.
On to `CCCCCCCC/C=C\CCCCCCCC(=O)OCC` [Ethyl Oleate], for which the cell viability came out at 86.5%.
For `O=CC[C@@H](O)[C@H](O)[C@H](O)CO` [2-Deoxy-D-glucose], the cell viability came out at 101%.
The value for `C[S+](CC[C@H](N)C(=O)[O-])C[C@H]1O[C@@H](n2cnc3c(N)ncnc32)[C@H](O)[C@@H]1O` (some centres not stated) [Ademetionine] was 104%; that for `O=C1c2ccccc2C(=O)C1c1ccccc1` [Phenindione (Rectadione)] was 105%.
The value for `CNCC[C@@H](Oc1ccccc1C)c1ccccc1` [Atomoxetine HCl] was 100%; that for `CCNC(=O)[C@@H]1CCCN1C(=O)[C@H](CCCN=C(N)N)NC(=O)[C@H](CC(C)C)NC(=O)[C@@H](CC(C)C)NC(=O)[C@H](Cc1ccc(O)cc1)NC(=O)[C@H](CO)NC(=O)[C@H](Cc1c[nH]c2ccccc12)NC(=O)[C@H](Cc1cnc[nH]1)NC(=O)[C@@H]1CCC(=O)N1` [S3718 Leuprolide Acetate.cdx] was 110%; that for `Cc1onc(-c2c(F)cccc2Cl)c1C(=O)N[C@@H]1C(=O)N2[C@@H]1SC(C)(C)[C@@H]2C(=O)O` [Flucloxacillin sodium] was 100%.
With `CC(CCc1ccccc1)NCC(=O)c1ccc(O)c(C(N)=O)c1` (configuration not stated) [Labetalone hydrochloride], the cell viability is 96.7%.
On to `COc1cc(C(=O)N(CCCc2ccccc2)Cc2ccc(CC(=O)O)cc2)cc(OC)c1C`, for which the cell viability amounted to 105%.
The value for `O=C1N=C(O)NC1(c1ccccc1)c1ccccc1` [Phenytoin sodium (Dilantin)] was 104%.
As for `Cn1c(Nc2ccc(C(F)(F)F)cc2)nc2cc(Oc3ccnc(-c4ncc(C(F)(F)F)[nH]4)c3)ccc21`, the figure is 52.3%; as for `CCc1cncnc1N1CCN(Cc2nc3ccc(C(F)(F)F)cc3[nH]2)CC1`, 66.4%; as for `N#Cc1cc(-c2n[nH]c(-c3ccncc3)n2)ccn1` [Topiroxostat], 104%.
As for `O=C1c2c(O)cc(O)cc2OC(c2ccc(O)c(O)c2)C1O` (configuration not stated) [Taxifolin (Dihydroquercetin)], the figure is 91.9%.
As for `CC1(C)CCCC2(C)C1CCC1(C)OCCC12` (single isomer, unassigned; (-)) [(-)-Ambroxide], the cell viability is 97.9%.
Turning to `CCOc1nc2cccc(C(=O)OC(C)OC(=O)OC3CCCCC3)c2n1Cc1ccc(-c2ccccc2-c2nn[nH]n2)cc1` (configuration not stated) [Candesartan cilexetil (Atacand)], the cell viability worked out at 98.8%.
As for `COc1cc2c(=O)c3c(O)c([C@@H]4O[C@H](CO[C@@H]5OC[C@](O)(CO)[C@H]5O)[C@@H](O)[C@H](O)[C@H]4O)c(O)cc3oc2cc1O` [Polygalaxanthone III], the figure is 100%.
As for `O=[N+]([O-])c1ccc2c(c1)S(=O)(=O)C=C2` [Stattic], the figure is 0.14%; as for `CC(C)OC(=O)OCOP(=O)(CO[C@H](C)Cn1cnc2c(N)ncnc21)OCOC(=O)OC(C)C` [Tenofovir Disoproxil Fumarate], 79.8%; as for `CC(=O)OC(C)(C)CCC(=O)[C@](C)(O)[C@H]1[C@H](O)C[C@@]2(C)[C@@H]3CC=C4[C@@H](C[C@H](O)[C@@H](O)C4(C)C)[C@]3(C)C(=O)C[C@]12C` [Curcurbitacin IIA], 80.9%.
